These results are taken from PubChem BioAssay.

Assay [1] can be described thus: Wnt pathway potentiators raising nuclear beta-catenin – imaging, WNT3A-conditioned medium, mouse C2C12, NPC library, primary screen (AID 1117326; in the data active means nuclear beta-catenin stimulation mostly above about 4.2%, no sharp cut-off; inactive means mostly below about 10%; further: reference of the scale not given here). Conditions: stronger effect = higher value.
Assay [2] in a line: stimulators of insulin release from INS-1E, primary screen, cell-based, 5 mM glucose, NPC library (AID 1117329;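 active means compound raises insulin release from rat beta cells at 5 mM glucose, no numeric limit stated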; further: reference of the scale not given here). Conditions: rat INS-1E insulin secretion, at 10 µM, stronger effect = higher value.
Assay [3] is described as follows: growth inhibition of GSK3B-pretreated HCT116 cells – cell-based, CellTiter-Glo, 0.2 to 20 µM (AID 1117336;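 active means compounds lowering colon cancer cell viability after pretreatment blocking the GSK3B kinase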). Conditions: HCT116 viability after GSK3B inhibitor, at 20 µM, stronger effect = higher value.
A short description of assay [4]: inhibition of endothelial tube formation, primary screen, imaging, VEGF stimulated, CD31 staining, tube area, NPC library (AID 1117340;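 active means compound that reduces growth-factor-driven endothelial tube area in a mixed cell culture, no cutoff stated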). Conditions: VEGF-stimulated ADSC/ECFC co-culture, at 10 µM, stronger effect = higher value.
Assay [5] is described as follows: GLP1 release stimulators, primary, NCI-H716, NPC library (AID 1117341;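 active means compound raises GLP1 secretion from the human gut endocrine cells, with no numeric limit stated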; further: reference of the scale not given here). Conditions: NCI-H716 cells, at 10 µM, stronger effect = higher value.
The nature of assay [6]: HCT116 colon cancer cell growth inhibition, primary screen, CellTiter-Glo luminescence, NPC library (AID 1117342;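 active means compounds that lower survival of HCT116 colon cancer cells in the luminescence readout, no numeric limit stated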). Conditions: at 20 µM (top of the series).
A short description of assay [7]: reduced SW480 viability measured with CellTiter-Glo, NPC library, primary (AID 1117343). Conditions: CellTiter-Glo luminescence; at 20 µM (top of the series).
A short description of assay [8]: NPC library primary testing for decreased DLD-1 cell viability via CellTiter-Glo (AID 1117346;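 active means compounds that lower survival of DLD-1 colon cancer cells in the luminescence readout, no cutoff given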). Conditions: DLD-1 viability, CellTiter-Glo luminescence; at 20 µM (top of the series).

Active and inactive are the calls of the source.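 How the source made its calls, unless noted: active means compounds that lower viability of the colon cancer cells in the luminescence readout, with no numeric limit stated; inactive means the rest.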

Consider `Nc1ccc(O)cc1`, for which the nuclear beta-catenin stimulation was 18.2% (inactive) in assay [1] (at 10 µM) and 2% in assay [1] (stimulation, at 2 µM). For the same compound, the insulin secretion stimulation in assay [2] was 1% (inactive). The viability decrease in assay [3] is 99.1% (active). Also, in assay [4], the tube area decrease was 60.9% (active). Moreover, the GLP1 secretion stimulation in assay [5] is -3.8% (inactive). Further, in assay [6], the inhibition of viability is 99.3% (active). Besides, the viability decrease (inhibition) in assay [7] is 102% (active); in assay [8], 62.6% (active).
`Cc1ccc(S(=O)(=O)NC(=O)NC2CCCCC2)cc1`: the nuclear beta-catenin stimulation in assay [1] (at 10 µM) was 0.6% (inactive); in assay [1] (stimulation, at 2 µM), 0.3%. The insulin secretion stimulation in assay [2] is 26.7% (active). Further, in assay [3], the viability decrease was -13% (inactive). For the same compound, the tube area decrease in assay [4] was -13.1% (inactive). For the same compound, the GLP1 secretion stimulation in assay [5] is -5.7% (inactive). In assay [6], the inhibition of viability is 0.6% (inactive). In addition, the values for the viability decrease (inhibition) in assay [7] and in assay [8] were 17.6% (inactive) and -1.8% (inactive), respectively.
In the case of `CCN(CC)CC(=O)OCC(=O)[C@@]1(O)CC[C@H]2[C@@H]3CCC4=CC(=O)CC[C@]4(C)[C@H]3[C@@H](O)C[C@@]21C`, the nuclear beta-catenin stimulation in assay [1] (at 10 µM) was -0.5% (inactive); in assay [1] (stimulation, at 2 µM), -0.8%. Besides, the insulin secretion stimulation in assay [2] was -0.5% (inactive). Moreover, the viability decrease in assay [3] was -24.6% (inactive). Also, in assay [4], the tube area decrease was 0.8% (inactive). Besides, in assay [5], the GLP1 secretion stimulation is 1.1% (inactive). Also, in assay [6], the inhibition of viability was -15.9% (inactive). The viability decrease (inhibition) is 37.2% (inactive) in assay [7] and -9.9% (inactive) in assay [8].
Regarding `CCCCC(O)/C=C(C)/C=C/C=C/C(=O)N1CCCC1=O` (stereo not drawn), the nuclear beta-catenin stimulation in assay [1] (at 10 µM) was -1% (inactive); in assay [1] (stimulation, at 2 µM) it was -0.4%. In addition, the insulin secretion stimulation in assay [2] is 0.3% (inactive). The viability decrease in assay [3] was 1.6% (inactive). For the same compound, the tube area decrease in assay [4] was 17.5% (inactive). Also, in assay [5], the GLP1 secretion stimulation was 1.3% (inactive). In addition, the inhibition of viability in assay [6] was 37.5% (inactive). The viability decrease (inhibition) in assay [7] was 59.3% (active); in assay [8], -19.2% (inactive).
With `Cc1nc(C2CCCCC2)c(-c2ccc(S(N)(=O)=O)c(F)c2)o1`, the nuclear beta-catenin stimulation is 2.5% (inactive) in assay [1] (at 10 µM) and 4.1% in assay [1] (stimulation, at 2 µM). Moreover, in assay [2], the insulin secretion stimulation was 1.4% (inactive). Further, in assay [3], the viability decrease is 21% (inactive). In addition, the tube area decrease in assay [4] was 24% (inactive). For the same compound, in assay [5], the GLP1 secretion stimulation was 1.8% (inactive). Further, the inhibition of viability in assay [6] was -0.63% (inactive). In addition, the results for the viability decrease (inhibition) in assay [7] and in assay [8] were 6.3% (inactive) and 3.1% (inactive), respectively.
Regarding `CCOCCOC(=O)/C=C/c1ccc(OC)cc1`, the nuclear beta-catenin stimulation in assay [1] (at 10 µM) is 1.4% (inactive); in assay [1] (stimulation, at 2 µM) it was 1%. The insulin secretion stimulation in assay [2] is -1.7% (inactive). Besides, in assay [3], the viability decrease is -11.8% (inactive). Further, the tube area decrease in assay [4] is 18.9% (inactive). The GLP1 secretion stimulation in assay [5] was -4% (inactive). In addition, the inhibition of viability in assay [6] is -4.53% (inactive). Further, the viability decrease (inhibition) in assay [7] is 17.1% (inactive); in assay [8], 9.7% (inactive).
With `NC(N)=NN=C(/C=C/c1ccc([N+](=O)[O-])o1)/C=C/c1ccc([N+](=O)[O-])o1`, the nuclear beta-catenin stimulation in assay [1] (at 10 µM) is -3% (active); in assay [1] (stimulation, at 2 µM) it was 56.2%. Also, the insulin secretion stimulation in assay [2] was 6% (inactive). Further, in assay [3], the viability decrease was 99.3% (active). Further, the tube area decrease in assay [4] is 38.8% (active). For the same compound, in assay [5], the GLP1 secretion stimulation is -3% (inactive). Also, in assay [6], the inhibition of viability is 99.5% (active). The viability decrease (inhibition) in assay [7] is 102% (active); in assay [8] it was 96% (active).
For `O=C(CCN1CCN(CCO)CC1)N1c2ccccc2Sc2ccc(C(F)(F)F)cc21`, the nuclear beta-catenin stimulation in assay [1] (at 10 µM) was 2.5% (inactive); in assay [1] (stimulation, at 2 µM), 1.4%. Further, the insulin secretion stimulation in assay [2] is 8.2% (inactive). Also, the viability decrease in assay [3] is 50.2% (active). For the same compound, the tube area decrease in assay [4] was 25.8% (inactive). The GLP1 secretion stimulation in assay [5] is 2.4% (inactive). Further, the inhibition of viability in assay [6] was 49.2% (inactive). Also, the viability decrease (inhibition) was 96.4% (active) in assay [7] and 58.8% (active) in assay [8].
For `C=C1C(=C/C=C2\CCC[C@]3(C)[C@@H]([C@H](C)/C=C/[C@@H](O)C4CC4)CC[C@@H]23)C[C@@H](O)C[C@@H]1O`, the nuclear beta-catenin stimulation was 2.6% (inactive) in assay [1] (at 10 µM) and 4.1% in assay [1] (stimulation, at 2 µM). For the same compound, the insulin secretion stimulation in assay [2] was 4.15% (inactive). Further, the viability decrease in assay [3] is 103% (active). The tube area decrease in assay [4] is 19.7% (inactive). Further, in assay [5], the GLP1 secretion stimulation was 3.9% (inactive). Also, the inhibition of viability in assay [6] is 82% (active). Moreover, the viability decrease (inhibition) in assay [7] was 111% (active); in assay [8], 92.9% (active).
With `O=C(OCC(COC(=O)c1cccnc1)(COC(=O)c1cccnc1)COC(=O)c1cccnc1)c1cccnc1`, the nuclear beta-catenin stimulation in assay [1] (at 10 µM) was -0.6% (inactive); in assay [1] (stimulation, at 2 µM), -0.3%. Also, in assay [2], the insulin secretion stimulation is 1.6% (inactive). The viability decrease in assay [3] is -13.3% (inactive). Besides, the tube area decrease in assay [4] is -11.4% (inactive). Further, the GLP1 secretion stimulation in assay [5] is 0.8% (inactive). Moreover, the inhibition of viability in assay [6] is 17.4% (inactive). The viability decrease (inhibition) in assay [7] was -4.3% (inactive); in assay [8], -2.7% (inactive).
In the case of `CN1CCC(N(Cc2cccs2)c2ccccc2)CC1`, the nuclear beta-catenin stimulation in assay [1] (at 10 µM) is -0.3% (inactive); in assay [1] (stimulation, at 2 µM) it was 5.8%. For the same compound, the insulin secretion stimulation in assay [2] is 26.2% (active). In addition, the viability decrease in assay [3] was 53.9% (active). Further, the tube area decrease in assay [4] is -3.7% (inactive). For the same compound, the GLP1 secretion stimulation in assay [5] is 10% (inactive). The inhibition of viability in assay [6] was 49.3% (inactive). Moreover, the viability decrease (inhibition) in assay [7] is 72.8% (active); in assay [8] it was 13.1% (inactive).
As for `C/C(=C(/OCCOc1ccc(Cl)cc1)c1ccc(Cl)cc1Cl)n1ccnc1`, the nuclear beta-catenin stimulation was 3.9% (inactive) in assay [1] (at 10 µM) and 1.3% in assay [1] (stimulation, at 2 µM). The insulin secretion stimulation in assay [2] was -0.7% (inactive). Also, in assay [3], the viability decrease was 102% (active). The tube area decrease in assay [4] was 109% (active). Moreover, in assay [5], the GLP1 secretion stimulation is 4.1% (inactive). Moreover, the inhibition of viability in assay [6] is 102% (active). Besides, the viability decrease (inhibition) is 143% (active) in assay [7] and 105% (active) in assay [8].
On to `CCOC(=O)c1c(N)sc2c1CCN(Cc1ccccc1)C2`, for which the nuclear beta-catenin stimulation is 0.4% (inactive) in assay [1] (at 10 µM) and 0.3% in assay [1] (stimulation, at 2 µM). In addition, the insulin secretion stimulation in assay [2] was -0.1% (inactive). In assay [3], the viability decrease is 21.9% (inactive). Moreover, in assay [4], the tube area decrease is 33.8% (inactive). The GLP1 secretion stimulation in assay [5] is 0.5% (inactive). Also, the inhibition of viability in assay [6] was 47.3% (inactive). The figures for the viability decrease (inhibition) in assay [7] and in assay [8] were 84.1% (active) and 31.8% (active), respectively.
Regarding `Cc1ccc(O)c2ncccc12`, the nuclear beta-catenin stimulation is 30.3% (inactive) in assay [1] (at 10 µM) and 2.4% in assay [1] (stimulation, at 2 µM). For the same compound, the insulin secretion stimulation in assay [2] is -2% (inactive). The viability decrease in assay [3] was 16.6% (inactive). Also, the tube area decrease in assay [4] is 5.7% (inactive). Further, the GLP1 secretion stimulation in assay [5] was 2.8% (inactive). Moreover, the inhibition of viability in assay [6] is 33% (inactive). The viability decrease (inhibition) is 27% (inactive) in assay [7] and 4.9% (inactive) in assay [8].
For `CCCCC(CC)COC(=O)c1ccc(N(C)C)cc1` (stereo not drawn), the nuclear beta-catenin stimulation in assay [1] (at 10 µM) is 0.3% (inactive); in assay [1] (stimulation, at 2 µM), 0.5%. Further, the insulin secretion stimulation in assay [2] is -2.6% (inactive). Also, the viability decrease in assay [3] was 34.1% (inactive). Besides, the tube area decrease in assay [4] was 0.5% (inactive). Also, the GLP1 secretion stimulation in assay [5] is -2.3% (inactive). In assay [6], the inhibition of viability was 18% (inactive). Moreover, the viability decrease (inhibition) in assay [7] was 32.1% (inactive); in assay [8], 48.1% (inactive).
As for `CC(C)=CCOc1ccc(/C=C/C(=O)c2ccc(OCC=C(C)C)cc2OCC(=O)O)cc1`, the nuclear beta-catenin stimulation in assay [1] (at 10 µM) was 10.1% (inactive); in assay [1] (stimulation, at 2 µM), -0.2%. Moreover, in assay [2], the insulin secretion stimulation was 0.6% (inactive). The viability decrease in assay [3] was 99.2% (active). Moreover, in assay [4], the tube area decrease was 108% (active). In assay [5], the GLP1 secretion stimulation was -0.1% (inactive). In addition, the inhibition of viability in assay [6] is 99.6% (active). Moreover, the viability decrease (inhibition) in assay [7] and in assay [8] was 102% (active) each time.
On to `CC(=O)Nc1ccc(S(=O)(=O)Nc2cc(C)on2)cc1`, for which the nuclear beta-catenin stimulation in assay [1] (at 10 µM) was 1.7% (inactive); in assay [1] (stimulation, at 2 µM) it was 0.3%. The insulin secretion stimulation in assay [2] is 0.5% (inactive). In addition, the viability decrease in assay [3] was -7% (inactive). Also, in assay [4], the tube area decrease is -15.5% (inactive). Moreover, the GLP1 secretion stimulation in assay [5] was 0.1% (inactive). For the same compound, in assay [6], the inhibition of viability is 0.8% (inactive). In addition, the viability decrease (inhibition) in assay [7] was -14.4% (inactive); in assay [8], 2% (inactive).
